The text below walks through data of PubChem BioAssay (NCATS).

Results filed as inconclusive are left out. Calls of active or inactive are those of the source.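 The calls were made as follows, unless noted: active = compounds whose dose series gives a full or clear partial fitted curve of increased nuclear translocation; inconclusive = weak partial curve or effect only at the top dose; inactive = no dose-dependent translocation response.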

Tested on in the first assay: not listed separately
Put plainly: Stat Signaling Pathway (AID 446; active = well fitted curve in either direction with a large enough effect, not every such curve was filed as active;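 also: ME-180 cervical cancer cells given 40 pM IL-6 alongside compound; SIE-controlled beta-lactamase reporter measured as 460/530 nm FRET emission ratio; % is scaled to controls: 0 for no effect and ±100 for the full control effect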). The conditions noted are these: ME-180 (cervical carcinoma) SIE beta-lactamase reporter, IL-6 stimulated, 5 h; series mostly up to 17.2 µM; activity, negative = inhibition: at the top concentration. A digest of the protocol:
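FRET read-out (405 nm excitation, 460/530 nm emission) of a beta-lactamase reporter under a STAT-inducible element in ME-180 cervical carcinoma cells. Cells with compound receive 40 pM IL-6 for 5 h. Values are normalised to AC90 stimulation and AC90 JAK-inhibitor controls.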
For the compound `C[C@H]1CCC/C=C/C2C[C@H](O)CC2[C@H](O)/C=C/C(=O)O1` (stereo partly specified), the “activity, negative = inhibition” value is -29.2% (inactive). On the same count and under the same terms, with `CCCCCCn1c(O)c(C=Nc2c(C)n(C)n(-c3ccccc3)c2=O)c(=O)[nH]c1=O` the figure was -4.65% (inactive). On the same count and under the same terms, with `CCOc1ccc(-n2c(O)c(C=Nc3ccc(N(CC)CC)cc3)c(=O)[nH]c2=O)cc1` the figure was -22.4% (inactive); with `O=C(COc1ccc2ccccc2c1)N1CCN(C2CCN(Cc3ccccc3)CC2)CC1`, 2.81% (inactive). On the same count and under the same terms, with `CCC(=NCCN1CCCCC1)c1c(O)n(C)c(=O)n(C)c1=O` the figure was 2.16% (inactive); with `C[C@@H]1O[C@@H](O[C@H]2C[C@@H](O)[C@]3(CO)[C@@H]4[C@@H](O)C[C@]5(C)[C@H]([C@@H]6COC(=O)C6)CC[C@@]5(O)[C@H]4CC[C@@]3(O)C2)[C@H](O)[C@H](O)[C@@H]1O`, -12.3% [at 38 µM] (inactive); with `COc1ccc(OC)c([C@@H](O)[C@H](C)NC(C)(C)C)c1`, 2.91% (inactive). Take `CN1CCC(OC(=O)C2c3ccccc3Oc3ccccc32)CC1`: the “activity, negative = inhibition” value was 8.39% (inactive).

For the next assay, the target named is Glucocorticoid receptor (Homo sapiens) (UniProt P04150). In words: GR-GFP Redistribution (AID 450). Also: potency is read from the fitted curve at half-maximal effect. The following applies: U2OS GR-GFP nuclear translocation, laser cytometry, 2 h.
Chain of Glucocorticoid receptor (Homo sapiens) (P04150 whole entry, looked up): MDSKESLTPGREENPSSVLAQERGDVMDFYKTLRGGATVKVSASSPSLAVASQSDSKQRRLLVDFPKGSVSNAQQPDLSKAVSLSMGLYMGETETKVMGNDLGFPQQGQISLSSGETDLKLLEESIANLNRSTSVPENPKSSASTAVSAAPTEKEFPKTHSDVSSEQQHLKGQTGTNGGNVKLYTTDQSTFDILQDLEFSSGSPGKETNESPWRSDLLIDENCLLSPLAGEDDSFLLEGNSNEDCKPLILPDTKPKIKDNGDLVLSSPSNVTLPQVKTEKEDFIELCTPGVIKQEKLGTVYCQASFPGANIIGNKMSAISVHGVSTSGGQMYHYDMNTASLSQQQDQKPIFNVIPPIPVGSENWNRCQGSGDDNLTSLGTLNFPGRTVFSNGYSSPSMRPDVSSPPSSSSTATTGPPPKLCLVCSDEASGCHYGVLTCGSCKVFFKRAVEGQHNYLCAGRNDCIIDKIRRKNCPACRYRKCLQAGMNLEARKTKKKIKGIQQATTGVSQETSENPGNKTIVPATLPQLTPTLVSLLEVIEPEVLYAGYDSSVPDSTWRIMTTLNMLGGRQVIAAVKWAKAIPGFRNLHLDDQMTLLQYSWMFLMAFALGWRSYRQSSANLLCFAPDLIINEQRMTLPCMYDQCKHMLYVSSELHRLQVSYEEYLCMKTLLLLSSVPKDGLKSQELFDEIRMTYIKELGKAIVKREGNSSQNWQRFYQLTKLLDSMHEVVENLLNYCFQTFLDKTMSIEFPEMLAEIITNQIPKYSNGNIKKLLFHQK
As for `Cc1c(N=Cc2c(O)n(CCc3ccccc3)c(=O)[nH]c2=O)c(=O)n(-c2ccccc2)n1C`, the Potency was > 20.6 µM (inactive). On to `C[C@@H](CO)NC(=O)[C@H]1C=C2c3cccc4[nH]cc(c34)C[C@H]2N(C)C1`, for which the Potency is > 46 µM (inactive).

`C[C@H]1CCC/C=C/C2C[C@H](O)CC2[C@H](O)/C=C/C(=O)O1` (stereo partly specified): the Potency is > 20.6 µM (inactive).

For `CC1=CC(=O)C2=C(C)C[C@H](O)[C@@H]3[C@@H](OC(=O)[C@H]3C)[C@H]12`, the Potency was > 46 µM (inactive). Same read-out and setting: then `CCN(CC)c1ncnc2c1ncn2[C@@H]1O[C@@H](COP(=O)(O)OP(=O)(O)C(Br)(Br)P(=O)(O)O)[C@H](O)[C@H]1O`, with > 46 µM (inactive); and `COC1=C[C@H]2[C@@H]3Cc4ccc(OC)c(O)c4[C@@]2(CCN3C)CC1=O`, with > 46 µM (inactive). The same measure, in the same setting: with `O=c1ccc2cc(O[C@@H]3O[C@@H](CO)[C@@H](O)[C@@H](O)[C@H]3O)c(O)cc2o1` the figure was > 46 µM (inactive). The same measure, in the same setting: then `COc1cc2c(cc1O)CCN[C@H]2C`, with > 46 µM (inactive). As for `c1cc2c(cc1[C@H]1OC[C@H]3[C@@H]1CO[C@H]3c1ccc3c(c1)OCO3)OCO2`, the Potency is > 46 µM (inactive). Same read-out and setting: then `CN1CCc2nc3sc(C#N)c(N)c3c(-c3cccs3)c2C1`, with > 20.6 µM (inactive). On the same count and under the same terms, with `CCCCCCn1c(O)c(C=Nc2c(C)n(C)n(-c3ccccc3)c2=O)c(=O)[nH]c1=O` the figure was > 20.6 µM (inactive); with `OC[C@H]1CCCN2CCCC[C@@H]12`, > 46 µM (inactive). Same read-out and setting: with `CC(C)[C@]1(NC(=O)[C@H]2C=C3c4cccc5[nH]cc(c45)C[C@H]3N(C)C2)O[C@@]2(O)[C@H]3CCCN3C(=O)[C@H](Cc3ccccc3)N2C1=O` the figure was > 46 µM (inactive); with `NC(=O)c1ccc(OC[C@H](O)CN2CC=C(c3ccc(F)cc3)CC2)cc1`, > 46 µM (inactive); with `CCc1nc(N2CCNCC2)c(C#N)c2c1CSC(C)(C)C2`, > 20.6 µM (inactive).

For the compound `CCOc1ccc(-n2c(O)c(C=Nc3ccc(N(CC)CC)cc3)c(=O)[nH]c2=O)cc1`, the Potency is > 20.6 µM (inactive).

In the case of `C[C@H]1C(=O)O[C@H]2CCN3CC=C(COC(=O)[C@](C)(O)[C@@]1(C)O)[C@H]23`, the Potency was > 46 µM (inactive).

As for `O=C(COc1ccc2ccccc2c1)N1CCN(C2CCN(Cc3ccccc3)CC2)CC1`, the Potency is > 20.6 µM (inactive). Still for that read-out and setting: with `C=C(C)[C@H]1[C@H]2OC(=O)[C@@H]1[C@]1(O)C[C@H]3O[C@]34C(=O)O[C@H]2[C@]14C` the figure was > 46 µM (inactive); with `CC[C@H]1CN2CC[C@@H]1C[C@@H]2[C@H](O)c1ccnc2ccccc12`, > 46 µM (inactive); with `CCCCCC[C@H]1C(=O)O[C@@H](C)[C@H](NC(=O)c2cccc(NC=O)c2O)C(=O)O[C@@H](C)[C@@H]1OC(=O)CC(C)C`, > 46 µM (inactive). Take `C[C@@]12CCC[C@](C)(C(=O)O)[C@@H]1CCc1ccc(O)cc12`: the Potency was > 46 µM (inactive).

With `CCC(=NCCN1CCCCC1)c1c(O)n(C)c(=O)n(C)c1=O`, the Potency was > 20.6 µM (inactive). Still for that read-out and setting: then `c1cc2cc(c1)C[n+]1ccc(c3ccccc31)NCc1ccc(cc1)CNc1cc[n+](c3ccccc13)C2`, with > 46 µM (inactive).

On to `CO[C@@H](C)[C@](O)(C(=O)OC1=CCN2CC[C@H](O)[C@H]12)C(C)C`, for which the Potency is > 46 µM (inactive).

`C[C@@H]1CCC/C=C\[C@H]2C[C@H](O)C[C@@H]2[C@H](O)/C=C\C(=O)O1`: the Potency is > 46 µM (inactive).

In the case of `C[C@@H]1O[C@@H](O[C@H]2C[C@@H](O)[C@]3(CO)[C@@H]4[C@@H](O)C[C@]5(C)[C@H]([C@@H]6COC(=O)C6)CC[C@@]5(O)[C@H]4CC[C@@]3(O)C2)[C@H](O)[C@H](O)[C@@H]1O`, the Potency was > 46 µM (inactive).

On to `COc1ccc(OC)c([C@@H](O)[C@H](C)NC(C)(C)C)c1`, for which the Potency is > 20.6 µM (inactive). On the same count and under the same terms, with `CC[C@H](CO)NC(=O)[C@H]1C=C2c3cccc4[nH]cc(c34)C[C@H]2N(C)C1` the figure was > 46 µM (inactive).

On to `CC(C)(O)[C@H]1[C@H]2OC(=O)[C@@H]1[C@]1(O)C[C@H]3O[C@]34C(=O)O[C@H]2[C@]14C`, for which the Potency was > 46 µM (inactive).

Consider `COC[C@H]1OC(=O)c2coc3c2[C@@]1(C)C1=C(C3=O)[C@H]2CCC(=O)[C@@]2(C)C[C@H]1OC(C)=O`, for which the Potency was 0.838 µM (active). Still for that read-out and setting: then `C[C@H]1CC[C@]2(NC1)O[C@@H]1C[C@@H]3[C@@H]4CC=C5C[C@H](O)CC[C@@]5(C)[C@H]4CC[C@@]3(C)[C@H]1[C@@H]2C`, with > 46 µM (inactive); and `C[C@H]1CC[C@@H]2[C@@H](C)C(=O)O[C@H]3O[C@@]4(C)CC[C@@H]1[C@]32OO4`, with > 46 µM (inactive). The same measure, in the same setting: then `COc1cc2c(cc1OC)-c1c(O)c(OC)cc3c1[C@@H](C2)N(C)CC3`, with > 46 µM (inactive); and `COc1cc2c(cc1OC)-c1c(OC)c(OC)c(CO)c3c1[C@H](C2)N(C)CC3`, with > 46 µM (inactive); and `CN1CCC(OC(=O)C2c3ccccc3Oc3ccccc32)CC1`, with > 20.6 µM (inactive). Same read-out and setting: with `CC[C@@H]1CN2CC[C@@H]1C[C@H]2[C@@H](O)c1ccnc2ccc(OC)cc12` the figure was > 46 µM (inactive). With `C[C@H]1CCCC=CC2C[C@H](O)C[C@@H]2[C@H](O)/C=C\C(=O)O1` (stereo partly specified), the Potency was > 46 µM (inactive).
